SMILES strings stand for the structures. Records with an inconclusive call do not appear. A call without a number means that no potency is given here. Active and inactive are the calls of the source. The call rests on the fitted dose curve; in most records, active means well fitted inhibition curve with a large enough effect; inconclusive means small, poorly fitted or top-dose-only effect; inactive means no such curve, though single readings can be large or run the other way.
Potency means the concentration at half of the fitted maximal effect.

This assay is described as follows: qHTS for Inhibitors of the Aldehyde Dehydrogenase Family (ALDH1A2, ALDH1A3, ALDH2, ALDH3A1) (AID 2061307). Further: nearly all actives have a fitted effect of over 50% in size. On potency: test system not described further here. Conditions: ALDH inhibition qHTS; series mostly up to 50.3 µM. On the technique in general: Quantitative high-throughput screening tests each substance at several concentrations.
For the compound `CC(C)CCN(C)Cc1ccc(-c2ccccc2)cc1`, the Potency is 25.1 µM (active).
Turning to `CCOC(=O)c1[nH]c2c(c1C)C(=S)CC(c1ccco1)C2` (stereo not given), the Potency was 8.96 µM (active).
The same measure for `Cc1ccc(-c2cc(C(=O)NCc3cccc(F)c3)nn3cnnc23)cc1`: 8.91 µM (active); for `CC(=O)N1CCN(c2ccc(NCc3ccco3)cc2)CC1`: 4 µM (active).
The same measure for `CC(=O)c1ccc(N2CCN(C(=O)CCS(=O)(=O)c3ccc4c(c3)oc(=O)n4C)CC2)cc1`: “inactive”; for `CC(C)(C)c1ccc(S(=O)(=O)c2cnc(SCC(=O)Nc3ccc(F)c(Cl)c3)[nH]c2=O)cc1`: 12.7 µM (active).
The same measure for `O=C1Nc2ccc(Cl)cc2/C1=C\c1cc(Cl)c(O)c(Cl)c1`: 10.1 µM (active).
Consider `COc1cc(NS(=O)(=O)c2cccc([N+](=O)[O-])c2)c2ncccc2c1`, for which the Potency was 11.3 µM (active).
Turning to `CN(C)c1ccc(-c2cc[nH]c(=O)c2N)cc1`, the Potency was 12.7 µM (active).
The same measure for `O=C1Nc2cc(Cl)ccc2/C1=C\c1cc(Cl)c(O)c(Cl)c1`: 3.57 µM (active); for `Cc1sc(NC(=O)Cc2ccc3c(c2)OCO3)nc1-c1ccc2c(c1)CCN2`: 20.1 µM (active).
For `Cc1cc(C)nc(NC(=S)N2CCN(c3ccc4cn(C)nc4c3)CC2)c1` the value was “inactive”; for `NC(=O)C1CCN(c2nc(-c3ccc4ccccc4c3)cs2)CC1`, 5.65 µM (active).
Consider `Cc1ccc(S(=O)(=O)Nc2cnccc2C(=O)Nc2nc(C(=O)O)cs2)cc1`, for which the Potency result is “inactive”.
The same measure for `O=C(C1CCN(Cc2ccccc2-c2ccccc2F)CC1)N1CCN(Cc2ccccc2)CC1`: “inactive”; for `COc1ccc(C(=O)N(Cc2ccco2)Cc2ccco2)c(O)c1`: 0.891 µM (active); for `CCC(=O)Nc1ccc(S(=O)(=O)NCc2ccc3c(c2)CCN3C(=O)c2ccc(C)cc2)cc1`: “inactive”.
Consider `O=C(O)CN1C(=O)/C(=C/c2ccc(-c3cccc(Cl)c3)o2)SC1=S`, for which the Potency is 11.3 µM (active).
The same measure for `CC(=O)c1c(C)n(-c2cccc(C)c2)c2ccc(OC(=O)COc3ccccc3)cc12`: “inactive”; for `CCOC(=O)c1c(C)n(-c2ccc(OC)cc2)c2ccc(OC(=O)COc3ccccc3)cc12`: “inactive”.
The same measure for `COc1cccc(S(=O)(=O)N2CCC3(CC2)CC(CC(=O)NC2CC2)CCO3)c1` (stereo not given): “inactive”; for `CN1CCN(c2ccc(NC(=O)CN(C)Cc3c(O)ccc4ccccc34)cc2)CC1`: 7.12 µM (active).
For `COc1cccc(CNC(=O)c2ccc3c(c2)sc2nc(-c4ccccc4)cn23)c1OC` the value was “inactive”; for `O=C1Cc2cc(S(=O)(=O)N3CCN(c4ccc(F)cc4)CC3)ccc2N1`, “inactive”.
`CCOC(=O)C1CCN(C(=O)C(C)(C)NC(=O)Nc2ccc(N(C)C)cc2)CC1`: the Potency entry was “inactive”.
The same measure for `CC(=O)N1CCN(c2ccc(NCc3ccc4c(c3)OCO4)cc2)CC1`: 8.96 µM (active).
The same measure for `Cc1nc(C(C)Nc2ncnc3ccc(-c4ccc5c(c4)OCO5)cc23)cs1` (stereo not given): “inactive”; for `COc1ccc(C2=NN(CC(=O)NCCc3ccc(OC)c(OC)c3)C(=O)CC2)cc1`: “inactive”; for `O=C(O)c1ccc2c(c1)C(=O)N(CCc1ccc(O)cc1)C2=O`: “inactive”.
As to `COc1ccc(-n2c(C)c(C(C)=O)c3cc(OC(=O)c4ccc(C)cc4)ccc32)cc1`, the Potency entry is “inactive”.
For `COc1ccc(C2Nc3ccccc3C(=O)N2Cc2ccco2)cc1COc1ccc(N)cc1` (stereo not given) the value was 1.79 µM (active); for `O=C1Cc2cc(S(=O)(=O)N3CCNCC3)ccc2N1`, “inactive”; for `CN(C)c1cccc(-c2cnc(N3CCC(c4ncc[nH]4)CC3)s2)c1`, 10.1 µM (active).
For `Cc1ccc(C(=O)NCC(c2ccc3c(c2)OCO3)N2CCN(c3ccc(F)cc3)CC2)cc1` (stereo not given) the value was “inactive”; for `O=S1(=O)N=C(Oc2cccc3ccccc23)c2ccccc21`, 2.83 µM (active); for `COc1ccc(Cl)cc1C(=O)NCc1nnc2cc(-c3nc(C)no3)ccn12`, “inactive”.
The same measure for `COc1ccc(C2=Nn3c(nnc3-c3ccccc3OC)SC2)cc1OC1CCCC1`: 15.8 µM (active); for `Cc1ccc(CCN2C(=O)c3ccc(C(=O)O)cc3C2=O)cc1`: “inactive”.
For the compound `CC(=O)N1CCN(c2ccc(NCc3ccc(Br)o3)cc2)CC1`, the Potency was 10.1 µM (active).
The same measure for `CC(=O)Nc1sc2c(c1-c1csc3ccccc13)CCNC2`: “inactive”.
